Screens deposited in PubChem by Broad Institute.
ERAP1 inh: human ERAP1 aminopeptidase inhibitors, primary screen, biochemical, single point, plate reader | inhibition, % at 10.7 µM | Endoplasmic reticulum aminopeptidase 1 (Homo sapiens), Q9NZ08 | AID 652197, 2013 | recombinant ERAP1, Leu-AMC fluorescence, 60 min | 0.15% of 340,000 active;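 active means mean replicate inhibition of at least 30%, or all replicates individually reaching that 30% level; inactive means mean below 30% and not every replicate reaching it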
Target sequence (Q9NZ08 whole entry, looked up): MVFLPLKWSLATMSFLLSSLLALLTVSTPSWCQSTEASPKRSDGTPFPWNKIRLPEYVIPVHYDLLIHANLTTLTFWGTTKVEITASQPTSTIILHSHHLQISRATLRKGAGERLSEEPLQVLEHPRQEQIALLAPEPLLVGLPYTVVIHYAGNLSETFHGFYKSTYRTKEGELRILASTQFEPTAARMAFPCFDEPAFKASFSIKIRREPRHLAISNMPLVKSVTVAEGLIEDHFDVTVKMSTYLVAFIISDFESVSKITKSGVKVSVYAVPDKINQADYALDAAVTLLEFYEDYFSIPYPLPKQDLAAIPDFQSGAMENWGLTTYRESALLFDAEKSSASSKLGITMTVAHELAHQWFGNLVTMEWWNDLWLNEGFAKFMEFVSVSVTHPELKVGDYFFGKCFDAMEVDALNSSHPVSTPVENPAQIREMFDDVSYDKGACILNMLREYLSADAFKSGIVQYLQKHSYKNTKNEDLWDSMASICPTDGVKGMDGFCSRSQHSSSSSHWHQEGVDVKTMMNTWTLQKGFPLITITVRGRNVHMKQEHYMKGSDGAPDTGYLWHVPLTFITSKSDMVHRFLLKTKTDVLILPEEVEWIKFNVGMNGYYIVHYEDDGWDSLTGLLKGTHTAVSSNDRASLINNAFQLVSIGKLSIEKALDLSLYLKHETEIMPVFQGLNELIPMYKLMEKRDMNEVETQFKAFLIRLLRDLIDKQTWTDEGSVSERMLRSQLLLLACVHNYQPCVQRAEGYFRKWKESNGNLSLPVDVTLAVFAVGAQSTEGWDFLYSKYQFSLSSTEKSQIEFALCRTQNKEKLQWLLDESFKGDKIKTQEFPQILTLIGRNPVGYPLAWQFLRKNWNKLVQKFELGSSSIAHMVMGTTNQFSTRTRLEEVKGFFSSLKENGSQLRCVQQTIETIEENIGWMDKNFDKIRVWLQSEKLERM
RAD52 inh: RAD52 DNA annealing inhibitors, primary screen, biochemical, FRET, single point, set 2. DNA repair protein RAD52 homolog (Homo sapiens), P43351. recombinant RAD52 DNA annealing, FRET fluorescence. inhibition, % at 18.7 µM. 0.46% of 360,000 active. AID 651710, 2012;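 active means every replicate showing at least 50% inhibition; inconclusive means mean inhibition at least 50% but not in every replicate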
FGF22 binding: binders of human FGF22 protein, primary screen, FGF22 synaptogenesis inhibitor project, biophysical, thermal shift, single point; Fibroblast growth factor 22 (Homo sapiens), Q9HCT0; 1.5% of 340,000 active; recombinant FGF22 thermal shift, SYPRO orange fluorescence; percent of sucrose octasulfate shift, DMSO zero; activity (Tm shift, normalised), % at 9.99 µM; AID 651658, 2012;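 active means mean Tm shift, scaled 0 neutral to 100 positive control, at about 1.3% or above, every replicate too, limit read from the data; inconclusive means no clear call, values can overlap the other calls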
DENV2 CPE: inhibitors of DENV2 cytopathic effect, primary screen, cell-based, plate reader, single concentration; DENV2-infected cells, cytopathic effect rescue; CPE inhibition, % at 9.99 µM; 1.7% of 350,000 active; in the data active means CPE inhibition above about 20%, passing the limit was not always enough; inconclusive means no clear call, values can overlap the other calls; tested in BHK-21 cells
AF4-AF9 inh: inhibitors of AF4 peptide binding to AF9, primary screen, biochemical, AlphaScreen, biotin-AF4 peptide, FLAG-AF9, single point | AID 651704, 2012 | 0.47% of 350,000 active | inhibition, % at 10 µM | Protein AF-9 (Homo sapiens), P42568;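 active means every replicate reaching a set inhibition limit, whatever the replicate mean, cut at about 25% in these data; inconclusive means mean inhibition reaches that limit but some replicates miss it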
Each line names hits and unclear results; the compound was inactive in the other large screens; ! = not confirmed by another sample. A selection: hits, their analogues and other compounds. The true share with any hit is near 4%.

COc1ccc(NC(=O)Nc2ccc3c(c2)[C@@H]2C[C@@H](CC(=O)N(C)C)O[C@H](CO)[C@@H]2O3)cc1	none
O=C(NC1CCC1)[C@@H]1N[C@@H]2c3ccc(-c4cccc(F)c4)c(=O)n3C[C@@H]2[C@H]1CO	none (no result: FGF22 binding)
CC(=O)c1ccc(NC(=S)Nc2ccc3cn[nH]c3c2)cc1	FGF22 binding 1.8
C=CCNC(=O)[C@H]1[C@@H]2C(=O)O[C@@H](c3ccccc3)[C@@H](c3ccccc3)N2[C@@H](c2ccc(OCCO)cc2)[C@]12C(=O)N(C(=O)OCCOC)c1ccc(C#Cc3ccc(OC)cc3)cc12	DENV2 CPE 22.6
COc1ccc(N=N/C(=C\O)C(=O)c2ccco2)cc1	FGF22 binding 43.3
Cc1ccc(N2CCN(C(=S)Nc3ccccc3)CC2)cc1	FGF22 binding 43.0, DENV2 CPE inconclusive
O=C(CC(=O)c1cccc([N+](=O)[O-])c1)Nc1ccccc1Cl	FGF22 binding 44
CN1CCN(C(=O)C[C@H]2CC[C@H]3[C@@H](COC[C@H](O)CN3Cc3ccc4c(c3)OCO4)O2)CC1	DENV2 CPE 56.0
O=C(CCn1c(=S)oc2ccccc21)Nc1ccccc1F	FGF22 binding 44.1
COCC#Cc1cnc2c(c1)C(=O)N([C@@H](C)CO)C[C@H](C)[C@H](CN(C)C(=O)c1cnccn1)O2	none
CC(C)Oc1ccc(S(=O)(=O)N2CCOCC2)cc1NC(=O)Cc1ccsc1	DENV2 CPE 42.4
O=C(O)COc1ccccc1/C=N/NC(=O)c1ccc2c(c1)OCCO2	none
Cc1ccc(S(=O)(=O)N(C)C)cc1NC(=O)COC(=O)C1CCCC1	DENV2 CPE 34
O=C(Oc1c(CN2CCOCC2)cc(Cl)c2cccnc12)c1ccccc1Br	DENV2 CPE 41.0 (no result: AF4-AF9 inh)
C[C@H](CO)N1C[C@H](C)[C@H](CN(C)C(=O)C2CCCCC2)Oc2cc(-c3ccc(F)cc3)ccc2S1(=O)=O	none
C[C@H]1CN([C@@H](C)CO)C(=O)c2cc(-c3ccc(C#N)cc3)cnc2O[C@@H]1CN(C)C(=O)CC1CC1	none
CC(OC(=O)Cn1[nH]c(=O)c2ccccc2c1=O)C(=O)Nc1ccc(Cl)cn1 (centres undefined)	none
CCCCCCCn1c2c(c(=N)c3c1CCC3)CCCC2	ERAP1 inh 82.8
NC(N)=N/N=C(\N=Nc1ccccc1)c1cccc2cccnc12	none
Cc1ccc(S(=O)(=O)Nc2ccc3c(c2)C(=O)N([C@@H](C)CO)C[C@@H](C)[C@H](CN(C)Cc2ccncc2)OCCCC[C@H](C)O3)cc1	none
Nc1ccc2ccc(N)cc2c1	none
CC[n+]1ccc(/C=C2\Sc3ccccc3N2CCCS(=O)(=O)[O-])c2ccccc21	none
Cc1ccc(S(=O)(=O)N2C[C@H](O)COC[C@@H]3O[C@H](CC(=O)NCCN4CCCCC4)CC[C@H]32)cc1	none
COc1ccc(CN2CC3(C2)CN(C(=O)Nc2ccc(F)cc2)[C@@H](CO)c2[nH]c4cc(OC)ccc4c23)cc1	AF4-AF9 inh 43.9 (no result: ERAP1 inh, RAD52 inh)
CCc1cccc(OCCN2CCCC2)c1	DENV2 CPE 50.5
CCC1=NN2C(=N)/C(=C\c3cccn3-c3ccc(Cl)cc3)C(=O)N=C2S1	FGF22 binding 47
COc1cc(C2NCCc3c2[nH]c2ccccc32)ccc1OC(C)C (centres undefined)	FGF22 binding 44
O=C(C[C@@H]1C[C@@H]2c3cc(NC(=O)c4cccnc4)ccc3O[C@@H]2[C@H](CO)O1)NCc1ccncc1	none
Cc1ccc(S(=O)(=O)N2CC[C@@H]3[C@@H](CO)N(C)c4ccc(-c5ccccc5F)cc4[C@@H]32)cc1	none
C[C@@H]1CN([C@H](C)CO)C(=O)c2cc(NC(=O)Nc3ccc4c(c3)OCO4)ccc2O[C@@H](C)CCCCO[C@H]1CN(C)Cc1ccc(Cl)c(Cl)c1	none
COc1ccc(/C=N/N2CCN(c3ccc(Cl)cc3)CC2)cc1O	DENV2 CPE 32
CC(=O)c1ccc(Nc2nc(N3CCOCC3)nc(N3CCOCC3)n2)cc1	none
O=C(C[C@H]1C=C[C@@H](NC(=O)Cc2ccccn2)[C@@H](CO)O1)NCCCN1CCOCC1	none
CCOc1ncccc1C(=O)OCC(=O)NC1CCCCC1	none
O=C(C[C@H]1CC[C@H]2NC[C@H](O)COC[C@@H]2O1)NCCc1ccccc1	DENV2 CPE 36
CC(C)NC(=O)N(C)C[C@H]1Oc2ccc(NS(C)(=O)=O)cc2C(=O)N([C@H](C)CO)C[C@@H]1C	none
C[C@H](CO)N1C[C@H](C)[C@@H](CN(C)Cc2ccc(Cl)c(Cl)c2)Oc2ccc(NS(=O)(=O)c3ccccc3)cc2CC1=O	RAD52 inh 64
C[C@H](CO)N1C[C@H](C)[C@@H](CN(C)Cc2ccc(Cl)c(Cl)c2)Oc2ccc(NC(=O)Nc3ccc4c(c3)OCO4)cc2C1=O	none
COc1ccc(/C=N\NC(=O)c2ccc(-c3ccccc3)cc2)cc1COC(C)=O	DENV2 CPE 55.6
O=C(Nc1cccc(F)c1)N1C[C@@H]2N[C@H](C1)C2c1ccc(-c2ccccc2F)cc1 (some centres undefined)	RAD52 inh 63.6! (no result: FGF22 binding)
CC(=O)OCC(=O)C1CCC2C3CC=C4CC(O)CCC4(C)C3CCC12C (centres undefined)	none
Cc1cccc(C=NNc2cc(C)c3cccc(C)c3n2)n1	DENV2 CPE inconclusive, AF4-AF9 inh 25.1
O=C(O)C[C@H]1C=C[C@@H](NC(=O)Nc2ccccc2)[C@@H](CO)O1	none
COc1ccc(N2CCN(C(=O)CSc3ccc([N+](=O)[O-])cc3)CC2)cc1	none
